The record followed here is ChEMBL document CHEMBL3988442, “University of Dundee, Small-Polar-MMV Screening Library” (2021).

Assay [1] addresses T1, Aspartate--tRNA(Asp/Asn) ligase (Mycobacterium tuberculosis (strain ATCC 25618 / H37Rv)) (UniProt P9WFW3).
T1 sequence (whole entry): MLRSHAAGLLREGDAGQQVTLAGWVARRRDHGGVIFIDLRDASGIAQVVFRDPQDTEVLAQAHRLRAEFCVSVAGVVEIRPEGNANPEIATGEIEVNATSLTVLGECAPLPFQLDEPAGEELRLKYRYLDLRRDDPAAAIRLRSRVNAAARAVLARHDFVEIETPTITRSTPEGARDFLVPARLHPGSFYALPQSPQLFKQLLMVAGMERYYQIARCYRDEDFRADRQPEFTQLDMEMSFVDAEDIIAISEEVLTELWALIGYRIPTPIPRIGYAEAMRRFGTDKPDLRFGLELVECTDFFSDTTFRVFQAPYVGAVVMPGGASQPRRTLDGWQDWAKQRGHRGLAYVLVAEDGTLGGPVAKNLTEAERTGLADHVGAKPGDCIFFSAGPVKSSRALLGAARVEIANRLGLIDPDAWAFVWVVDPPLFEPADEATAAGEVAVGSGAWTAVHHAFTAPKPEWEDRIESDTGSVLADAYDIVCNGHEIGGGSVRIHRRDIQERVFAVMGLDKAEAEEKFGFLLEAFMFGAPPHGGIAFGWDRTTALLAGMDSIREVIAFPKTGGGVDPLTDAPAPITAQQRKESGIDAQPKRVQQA
Put plainly: Assay for Asp RNA synthetase-1 from Mycobacterium tuberculosis. As to conditions: 30 µM. It counts as functional. The arrangement: scale not given: direction of the effect not stated beside the values.

The target in assay [2] is Shiga toxin 2 (Escherichia coli O157:H7) (UniProt P09385+P09386). The experiment in a line: E. coli 0.157:H7 Shiga Toxin SOP - stx2 screening assay. As to conditions: 30 µM. The arrangement: scale not given: direction of the effect not stated beside the values. It counts as functional.

As to `Cc1cc(C)c2nc(CN3CC[C@@H](O)C3)cc(O)c2c1`, the Percent Effect amounted to 3.16% in assay [1] and 7.54% in assay [2].
Taken in the same sequence, the figures for `CC(C)CCn1c(=O)nc2n1C(=O)N(c1ccc(F)cc1)C2` were -0.24% and -15.1%.
Taken in the same sequence, the figures for `CCn1nc2c(cc1=O)CN(Cc1nc(N)c3ccccc3n1)CC2` were 1.61% and 15.6%.
As for `CCOc1ncccc1NC(=O)c1sccc1C`, the Percent Effect in assay [1] is -0.501%; in assay [2], -11.1%.
On the same counts, the results for `CN1CCN(Cc2cnc3n2CCN(Cc2cccs2)C3)CC1` are 5.52% and -18.8%.
Taken in the same sequence, the figures for `CCc1ccc(OCC(O)CN2CCN(S(C)(=O)=O)CC2)cc1` (centres undefined) were -0.577% and 22.4%.
As to `COc1cccc(COCC(=O)N2CCCC(N3CCCC3)CC2)c1` (centres undefined), the Percent Effect in assay [1] was -5.12%; in assay [2], 12.6%.
Take `CCN1CCC(CNC(=O)C2(c3cccc(C)c3)CC2)C1` (centres undefined): the Percent Effect in assay [1] turned out to be 2.87%; in assay [2], 1.34%.
Taken in the same sequence, the figures for `CC(C)(C)c1ccc(C2(C(=O)NCCCS(C)(=O)=O)CC2)cc1` were 8.98% and -49.3%.
Taken in the same sequence, the figures for `CC(C)CNC(=O)c1c(-n2cnnn2)sc2c1CCC2` were 8.87% and 2.02%.
Take `CCc1nc(NCCCOC)c2c(n1)c(C)nn2C`: the Percent Effect in assay [1] is -8.39%; in assay [2], -21.6%.
Taken in the same sequence, the figures for `CCOCC1CC2(CCN(C(=O)c3ccccc3F)CC2)CO1` (centres undefined) were 3.1% and 5.12%.
In the case of `Cc1cccc(OCCC(=O)N(C)CCNS(C)(=O)=O)c1C`, the Percent Effect in assay [1] came to 0.299%; in assay [2] it was 6.1%.
In the case of `Cc1nc(C)n(C2CCCN(C(=O)c3ccc(N(C)C)nn3)C2)n1` (centres undefined), the Percent Effect was 0.605% in assay [1] and 11.2% in assay [2].
With `CCNC(=O)N(C)Cc1ccc(SC)c(OC)c1`, the Percent Effect in assay [1] was 4.58%; in assay [2], 0.0534%.
Taken in the same sequence, the figures for `Cn1ccc(C(=O)NCc2ccc(N3CCCC3)nc2)cc1=O` were 0.0735% and -33.5%.
`Cc1nc(CCNC(=O)N2CCC(Cc3cnn(C)c3)C2)cs1` (centres undefined): the values for the Percent Effect in assay [1] and in assay [2] were -5.21% and -13.9%, respectively.
In the case of `CN(CCc1cccs1)C1CCCN(Cc2noc(C3CC3)n2)C1` (centres undefined), the Percent Effect is -1.53% in assay [1] and 16.2% in assay [2].
Taken in the same sequence, the figures for `CNC(=O)c1ccc(CN(C(=O)c2scnc2C)C2CC2)cc1` were -2.83% and -32.1%.
Taken in the same sequence, the figures for `CCn1c(C)nnc1CN(C)C1CCN(Cc2cnc(C)cn2)C1` (centres undefined) were 2.78% and -19%.
On the same counts, the results for `NC(=O)COc1cccc(C(=O)N2CCCC(n3cccn3)C2)c1` (centres undefined) are -6% and -18.8%.
Consider `CCOc1ccccc1CSc1nnc(CC2CCS(=O)(=O)C2)n1C` (centres undefined), for which the Percent Effect was 4.33% in assay [1] and 4.92% in assay [2].
With `O=C(NCC1CC1)C1CN(C(=O)c2cccnc2)CC12CCOCC2` (centres undefined), the Percent Effect is -2.58% in assay [1] and -10.2% in assay [2].
Take `Cc1cccc(C)c1OCCNC(=O)NC(C)c1nncn1C` (centres undefined): the Percent Effect in assay [1] is -2.19%; in assay [2] it was -46.4%.
With `O=C1[C@H]2CN(CC3CC3)C[C@H]2CN1Cc1cccc(F)c1`, the Percent Effect in assay [1] was 1.33%; in assay [2] it was -1.04%.
On the same counts, the results for `COc1ncccc1NC(=O)C1CC(=O)N(Cc2ccccn2)C1` (centres undefined) are 1.2% and -0.103%.
For the compound `O=C1COC2(CCN(Cc3ccc(F)cc3)CC2)CN1`, the Percent Effect in assay [1] was 0.549%; in assay [2], 11.4%.
For the compound `O=C(Cc1noc2ccccc12)N1CCCC1c1noc(C2CC2)n1` (centres undefined), the results for the Percent Effect in assay [1] and in assay [2] were -3.11% and 8.27%, respectively.
On to `CS(=O)(=O)CCSc1cccc(C#N)c1`, for which the Percent Effect was 0.641% in assay [1] and 4.17% in assay [2].
Taken in the same sequence, the figures for `CCS(=O)(=O)c1ccccc1C(=O)NCc1ccnc(N(C)C)c1` were -3.31% and -44.7%.
Consider `Fc1ccc(CN2CCCC2Cn2cccn2)c2ncccc12` (centres undefined), for which the Percent Effect in assay [1] is -2.13%; in assay [2], -3.45%.
Taken in the same sequence, the figures for `Cc1ccc(SCC2CNc3nc4ccccc4c(=O)n32)c(C)c1` (centres undefined) were 0.0228% and 9.77%.
Turning to `CCCn1nc2c(cc1=O)CN(CCCS(N)(=O)=O)CC2`, the Percent Effect in assay [1] was 18.8%; in assay [2] it was 7.35%.
With `CC(C)OCCOCc1cccc(NC(=O)NCc2ccncc2)c1`, the Percent Effect in assay [1] is 13%; in assay [2], -69.6%.
On the same counts, the results for `CC(C)CCN1Cc2c(C(=O)O)ncn2-c2ccccc2S1(=O)=O` are -0.474% and -10.7%.
For the compound `CC(=O)N1[C@H](Cn2cncn2)C[C@@H]2CN(c3ccc(C)nn3)CC[C@@H]21`, the Percent Effect in assay [1] was -1.81%; in assay [2], -4.03%.
On to `CCCS(=O)(=O)N1CCC2(CN(c3ccsc3)C(=O)CN2C)C1` (centres undefined), for which the Percent Effect in assay [1] is -3.98%; in assay [2] it was -8.23%.
For the compound `O=C(CCC1CCCC1)NCCn1nc(C2CCNC2)c2cccnc21` (centres undefined), the figures for the Percent Effect in assay [1] and in assay [2] were -0.368% and -19.4%, respectively.
Take `O=C(NCC1(N2CCOCC2)CCSC1)Nc1ccc(F)cc1` (centres undefined): the Percent Effect in assay [1] was 2%; in assay [2], -8.73%.
With `O=C(NCCC(=O)N1CCCC1)c1nn(-c2ccccc2F)cc1O`, the Percent Effect in assay [1] is -3.29%; in assay [2], -59.6%.
Taken in the same sequence, the figures for `COc1cc(CNCCc2cnn(C)c2)cc2c1OCCO2` were -1.03% and 10.4%.
Taken in the same sequence, the figures for `CCc1nc(NCCCn2cccn2)c2c(n1)c(C)nn2C` were -0.755% and -14.3%.
Taken in the same sequence, the figures for `CN(C)Cc1cnc2n1CCN(Cc1ccsc1)CC2` were -5.79% and -3.72%.
With `Cc1nn(-c2ccccc2)cc1C(=O)N1CCCN2CCCC2C1` (centres undefined), the Percent Effect is -6.57% in assay [1] and -22% in assay [2].
As for `CC(C)Oc1cccc(C(=O)C2CCCN(C(=O)c3ncn[nH]3)C2)c1` (centres undefined), the results for the Percent Effect in assay [1] and in assay [2] were 0.948% and -0.343%, respectively.
As for `COc1ncccc1CNc1cc(N2CCCC2CO)ncn1` (centres undefined), the Percent Effect in assay [1] was -0.88%; in assay [2] it was -26.2%.
As for `CC(C)c1cc2c(O)nc(CSCC(=O)O)nc2s1`, the results for the Percent Effect in assay [1] and in assay [2] were -0.29% and -12.1%, respectively.
Regarding `Cc1nc(-c2ccccc2)sc1C(=O)NCCNc1ncccn1`, the Percent Effect was -2.89% in assay [1] and 28.3% in assay [2].
On the same counts, the results for `Cc1[nH]/c(=N\C(=O)c2csc(NCC(C)C)n2)sc1C` are 0.43% and 12%.
On the same counts, the results for `COc1ccc(CCC(=O)Nc2cccnc2N2CCCC2)cc1Br` are -3.21% and 28.3%.
On the same counts, the results for `Cc1noc2ncc(C(=O)N3CCCC3c3cnn(C)c3)cc12` (centres undefined) are 3.4% and -3.42%.
As to `c1csc(CN2C[C@@H]3OCCN(CC4CCCO4)[C@@H]3C2)c1` (some centres undefined), the Percent Effect in assay [1] was -2.14%; in assay [2] it was 7.71%.
